Most compounds without a hit are left out; they make up all but 1.2% or so of the library.
RGS7-Gao = regulators of human RGS7-Galphao interaction; P09471; Multiplexed bead flow cytometry, RGS7-Galphao binding; actives lie on both sides; binding response (% of control), % at 10 µM; hit rate 0.35% among 220,000; AID 1439; in the data active = binding response below about 49% or above about 150%; inconclusive = no clear call, values can overlap the other calls; inactive = in between;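 note: fluorescent Galphao held in activated GDP-AlF4 state binding bead-coupled RGS7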
Target sequence (P09471 whole entry, looked up): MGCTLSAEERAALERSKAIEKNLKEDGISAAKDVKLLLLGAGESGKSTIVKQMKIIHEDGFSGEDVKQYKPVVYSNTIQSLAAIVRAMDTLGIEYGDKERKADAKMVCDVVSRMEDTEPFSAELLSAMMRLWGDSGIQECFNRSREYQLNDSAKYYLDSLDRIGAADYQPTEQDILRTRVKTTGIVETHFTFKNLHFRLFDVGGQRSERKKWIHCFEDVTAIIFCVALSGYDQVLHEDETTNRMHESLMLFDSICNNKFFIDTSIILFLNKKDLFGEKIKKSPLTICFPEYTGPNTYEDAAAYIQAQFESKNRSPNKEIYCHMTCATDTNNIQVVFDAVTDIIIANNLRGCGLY
RGS4-Gao reg = modulates binding of RGS4 to human Galphao; AID 1415; hit rate 0.33% among 220,000; Multiplexed bead flow cytometry; actives lie on both sides; binding response (% of control), % at 10 µM; P09471; in the data active = binding response below about 49% or above about 150%; inactive = in between;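 note: fluorescent Galphao activated with aluminum fluoride binding bead-coupled RGS4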
Avidin bead fluor = compound fluoresces at 488/530 nm on avidin beads | compound fluorescence 488/530 nm, flow cytometry; stronger effect = higher value | fluorescence (KMESF) at 10 µM | hit rate 0.38% among 220,000 | AID 1775; in the data active = fluorescence above about 47
RGS8-Gao reg = regulators of human RGS8-Galphao interaction. P09471. multiplexed bead flow cytometry, RGS8-Galphao binding; actives lie on both sides. response (percent of control binding), % at 10 µM. hit rate 0.34% among 220,000. AID 1423; in the data active = response below about 60% or above about 140%; inactive = in between;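 note: Galphao activated as the GDP aluminium fluoride complex binding bead-coupled RGS8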
RGS16-Gao HTS = RGS16-Galphao interaction regulator (human) | O15492+P09471 | bead-based flow cytometry RGS16-Galphao binding, fluorescence; actives lie on both sides | binding response (% of control), % at 10 µM | hit rate 0.38% among 220,000;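 note: Galphao activated by GDP with aluminum fluoride before binding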
Target sequence (O15492 whole entry, looked up): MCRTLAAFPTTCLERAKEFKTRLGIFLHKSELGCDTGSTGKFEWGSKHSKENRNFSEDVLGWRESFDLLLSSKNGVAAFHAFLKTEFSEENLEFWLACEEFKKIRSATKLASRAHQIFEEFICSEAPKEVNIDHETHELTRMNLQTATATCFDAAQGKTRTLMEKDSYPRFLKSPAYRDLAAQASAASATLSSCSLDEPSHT
Target sequence (P09471 whole entry, looked up): as the sequence (P09471 whole entry, looked up) above
GSH bead fluor = GSH bead compound fluorescence profile | GSH beads flow cytometry, compound fluorescence 488/530 nm; stronger effect = higher value | fluorescence (KMESF) at 10 µM | hit rate 0.25% among 190,000 | AID 1776; in the data active = fluorescence above about 89;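 note: glutathione beads carrying GST-tagged Bcl family fusion proteins plus one bare bead set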
RGS4-Gao HTS = RGS4-Galphao interaction regulator (human) | AID 1504 | shares compounds with RGS16-Gao HTS | multiplexed bead flow cytometry, RGS–Galpha-o binding | RGS4–Galpha-o binding response, % at 10 µM | hit rate 99% among 1,600;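 note: fluorescently labeled Galpha-o bound to GDP with aluminium fluoride binding biotinylated RGS beads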
Avidin counter = biotin-avidin bead binding disruption counter-screen; streptavidin beads, fluorescein-biotin binding, flow cytometry; inhibition, % at 10 µM; 1,700 tested, under 10 active; shares compounds with RGS16-Gao HTS; AID 1783;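 active = inhibition above 50%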;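 note: median green fluorescence of gated singlet beads compared with DMSO control wells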
RGS8-Gao single = confirmation of regulators of human RGS8-Galphao interaction. shares compounds with RGS16-Gao HTS. bead-based flow cytometry RGS8-Galphao binding, fluorescence; actives lie on both sides. binding response (% of control), % at 10 µM. hit rate 3% among 1,700; in the data active = binding response below about 72% or above about 130%; inactive = in between;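 note: Galphao activated as GDP AlF4 complex before binding bead RGS8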
RGS7-Gao single = RGS7-Galphao interaction regulation, single point confirmation; bead-based flow cytometry RGS7-Galphao binding; actives lie on both sides; hit rate 7.8% among 1,700; response (percent of control binding), % at 10 µM; shares compounds with RGS16-Gao HTS; in the data active = response below about 75% or above about 130%; inactive = in between;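 note: fluorescent Galphao activated with GDP and aluminum fluoride binding bead-coupled RGS7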
RGS16-Gao single = RGS16-Galphao interaction regulation, single point confirmation; bead-based flow cytometry, RGS16-Galphao binding; actives lie on both sides; hit rate 4% among 1,700; shares compounds with RGS16-Gao HTS; response (% of control binding), % at 10 µM; in the data active = response below about 74% or above about 130%; inactive = in between;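 note: Galphao activated as the GDP aluminium fluoride complex binding bead-coupled RGS16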
RGS4-Gao confirm = RGS4-Galphao interaction regulation, single point confirmation; shares compounds with RGS16-Gao HTS; RGS4-Galphao binding, multiplexed bead flow cytometry; actives lie on both sides; binding response (% of control), % at 10 µM; hit rate 4% among 1,700; AID 1840; in the data active = binding response below about 74% or above about 130%; inactive = in between
RGS19-Gao single = confirmation of regulators of human RGS19-Galphao interaction; shares compounds with RGS16-Gao HTS; hit rate 5% among 1,700; response (percent of control binding), % at 10 µM; bead-based flow cytometry RGS19-Galphao binding; actives lie on both sides; AID 1841; in the data active = response below about 50% or above about 160%; inactive = in between
A number is an active result; i = inactive; ? = inconclusive; nt = no result given; [ ] = another dose, or the depositor's remark. Unless noted, the rule behind the calls is not given here.

SMILES	RGS7-Gao	RGS4-Gao reg	Avidin bead fluor	RGS8-Gao reg	RGS16-Gao HTS	GSH bead fluor	RGS4-Gao HTS	Avidin counter	RGS8-Gao single	RGS7-Gao single	RGS16-Gao single	RGS4-Gao confirm	RGS19-Gao single
CCN1C(=O)C2(SC(NC(C)=O)=NN2C(C)=O)c2cc(C)cc(C)c21 (stereo not given)	i	i	i	i	i	i	nt	nt	nt	nt	nt	nt	nt
COc1ccccc1NC(=O)Cn1nnc(-c2ccccc2NC(=O)c2cnccn2)n1	i	i	i	i	i	i	nt	nt	nt	nt	nt	nt	nt
CCOCCCNC(=O)c1ccc(N2CCOCC2)c(NS(=O)(=O)c2ccc(OC)cc2)c1	i	i	i	i	i	i	nt	nt	nt	nt	nt	nt	nt
CCN(CC)CCN(Cc1cc2ccc(C)c(C)c2[nH]c1=O)C(=S)NCc1ccco1	i	i	i	i	i	i	nt	nt	nt	nt	nt	nt	nt
O=C1C2C3c4ccccc4C(c4ccccc43)C2C(=O)N1c1cccnc1 (stereo not given)	i	i	i	i	24	i	88	i	i	i	i	i	i
O=C(CN1CCN(c2ccccc2O)CC1)NC(c1ccccc1)c1ccccc1	i	i	i	i	243.7[activator]	i	114.4	i	i	i	i	i	i
Cn1cnc(S(=O)(=O)Nc2cc(-c3ccc(Cl)cc3)nn2C)c1	?	i	i	i	i	nt	nt	nt	nt	nt	nt	nt	nt
CC(C)(C)NC(=O)COC(=O)CCC(=O)c1ccc(Cl)cc1	22.1	25.1	i	20.6	15.0	i	nt	i	i	i	i	i	i
CCN(CCNC(=O)CN(C)S(=O)(=O)c1cccc2nsnc12)c1ccccc1	i	i	i	i	i	i	nt	nt	nt	nt	nt	nt	nt
COCCNC(=O)Cn1nc(C)c([N+](=O)[O-])c1C	i	i	i	i	i	i	nt	nt	nt	nt	nt	nt	nt
CC(=O)Nc1ccc(NC(=O)CSc2nnc(C)c(=O)[nH]2)cc1	?	i	i	i	i	i	nt	nt	nt	nt	nt	nt	nt
Cc1c(O)c2c3c(cccc3c1O)C(=O)N(c1ccccc1)C2=O	161[activator]	164[activator]	i	143[activator]	i	i	nt	i	i	i	i	i	i
COc1cc(-c2cc(C(=O)NN3CCN(C)CC3)c3ccccc3n2)cc(OC)c1OC	i	i	i	i	282[activator]	i	111	i	i	i	i	i	i
COc1cc(C(=O)OCC(=O)NC2CCS(=O)(=O)C2)ccc1OCc1c(C)noc1C (stereo not given)	154[activator]	i	73	i	i	i	100	i	i	i	i	i	i
CCn1c(C(=O)N2CCCC(C(=O)O)C2)cc2sccc21 (stereo not given)	i	i	i	i	24	i	93	i	i	i	i	i	i
Cc1c(C(=O)N/N=C/c2ccc(N(C)C)cc2)[nH]c2ccc(Cl)cc12	i	i	i	i	22.7	i	94.0	i	i	i	i	i	i
CC(=O)OCC(=O)Nc1ccccc1C	i	i	i	i	i	i	nt	nt	nt	nt	nt	nt	nt
C#CCn1c(=NC(=O)c2cc(-c3cccs3)nc3ccccc23)sc2cc(S(N)(=O)=O)ccc21	34	i	i	47	i	i	80	i	i	i	i	i	i
CCOC(=O)CSc1nc2c(c(=O)n(C)c(=O)n2C)n1CCCc1ccccc1	i	i	i	i	i	269	nt	nt	nt	nt	nt	nt	nt
O=C(O)CCC(=O)Nc1sc2c(c1C(=O)Nc1cccc3ccccc13)CCCCC2	191[activator]	193[activator]	i	174[activator]	i	i	nt	i	i	i	i	i	i
CC1CCCN(C(=O)C2CCN(CCCc3ccccc3)CC2)C1 (stereo not given)	i	i	i	i	i	i	nt	nt	nt	nt	nt	nt	nt
COc1ccc(C(=O)NCCc2nnc(SCC(=O)Nc3ccccc3F)n2C)cc1	166[activator]	i	80	i	i	i	111	i	i	i	i	i	i
COCc1nnc(NC(=O)c2ccc(NC(C)=O)cc2)s1	i	46	i	i	i	i	nt	i	i	i	i	i	i
O=P(CCCCCCCCCP(=O)(c1ccccc1)c1ccccc1)(c1ccccc1)c1ccccc1	i	i	i	i	i	i	nt	nt	nt	nt	nt	nt	nt
COC(=O)Cc1ccc(NC(=O)c2ccccc2Br)cc1	?	32.8	i	28.4	24.2	i	nt	i	i	i	i	i	i
SMILES	RGS7-Gao	RGS4-Gao reg	Avidin bead fluor	RGS8-Gao reg	RGS16-Gao HTS	GSH bead fluor	RGS4-Gao HTS	Avidin counter	RGS8-Gao single	RGS7-Gao single	RGS16-Gao single	RGS4-Gao confirm	RGS19-Gao single
CN(C)c1nnnn1-c1cccc(Oc2ncc(C(F)(F)F)cc2Cl)c1	i	i	i	i	i	i	nt	nt	nt	nt	nt	nt	nt
CC(C)CC(NC(=O)C(CC(C)C)NC(=O)OC(C)(C)C)C(N)=O (stereo not given)	i	i	i	i	i	i	nt	nt	nt	nt	nt	nt	nt
C=CCNS(=O)(=O)c1cccc(C(C)=O)c1	i	i	i	i	i	i	nt	nt	nt	nt	nt	nt	nt
CC(=O)N1C(Nc2ccc(Cl)cc2)CCN1c1ccccc1 (stereo not given)	nt	nt	nt	nt	nt	i	nt	i	i	i	i	i	i
Cc1cccc(/C(N)=N/OC(=O)C23CC4CC(CC(C4)C2)C3)c1	i	i	i	56	12	i	80	i	i	i	i	i	i
COc1ccc(OCCOc2ccccc2[N+](=O)[O-])cc1	i	i	i	i	180[activator]	i	117	i	i	i	i	i	i
CN1CCN(CCC(=O)Nc2ccc(Br)cc2)CC1	i	i	i	i	i	i	nt	nt	nt	nt	nt	nt	nt
COc1ccc(NS(=O)(=O)c2cc([N+](=O)[O-])ccc2N/N=C\c2c(C)[nH]c3ccccc23)cc1	i	151[activator]	51	i	i	i	nt	i	i	159[activator]	i	128[activator]	199[activator]
CCCN(CCC)S(=O)(=O)c1cccc(-c2csc(C)n2)c1	?	i	i	i	i	nt	nt	nt	nt	nt	nt	nt	nt
N#Cc1cccc(C(c2nnnn2Cc2ccccc2)N2CCCC2)c1 (stereo not given)	i	i	i	i	i	i	nt	nt	nt	nt	nt	nt	nt
